An excerpt weighted towards active compounds, which were near 9.2% of everything screened.
UCHL1 block: blocks human UCHL1 ubiquitin-rhodamine cleavage | 0.2% of 47,000 active | P09936 | purified UCHL1, Ub-rhodamine cleavage fluorescence | inhibition, % at 20 µM
OTUD3 inh: inhibitors of human OTUD3 deubiquitinase; purified OTUD3, Ub-rhodamine fluorescence, 2 h; Q5T2D3; 0.7% of 47,000 active; AID 1645858; inhibition, % at 25 µM
USP7 inh: human USP7 deubiquitinase inhibition | Q93009 | purified USP7, Ub-rhodamine cleavage fluorescence | inhibition, % at 20 µM | 0.3% of 47,000 active | AID 1645854
USP17 block: blocks human USP17 ubiquitin-rhodamine cleavage | A8MUK1 | 6.5% of 47,000 active | AID 1645855 | inhibition, % at 50 µM | purified USP17, Ub-rhodamine cleavage fluorescence, 3 h
Target sequence (A8MUK1 whole entry, looked up): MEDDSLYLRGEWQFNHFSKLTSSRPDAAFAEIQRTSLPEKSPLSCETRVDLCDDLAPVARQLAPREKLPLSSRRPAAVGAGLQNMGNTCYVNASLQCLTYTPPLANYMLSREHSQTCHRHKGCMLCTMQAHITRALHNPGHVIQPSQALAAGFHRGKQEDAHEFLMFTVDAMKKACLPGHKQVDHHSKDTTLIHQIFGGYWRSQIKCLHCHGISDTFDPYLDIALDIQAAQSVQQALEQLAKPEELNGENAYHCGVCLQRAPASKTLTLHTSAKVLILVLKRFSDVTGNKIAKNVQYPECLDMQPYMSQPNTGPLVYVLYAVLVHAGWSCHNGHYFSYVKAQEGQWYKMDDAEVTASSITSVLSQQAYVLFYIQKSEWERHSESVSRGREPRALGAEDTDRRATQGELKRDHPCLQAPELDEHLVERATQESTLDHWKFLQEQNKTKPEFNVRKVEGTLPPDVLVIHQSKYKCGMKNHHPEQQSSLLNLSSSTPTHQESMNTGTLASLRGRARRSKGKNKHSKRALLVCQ
USP8 block: human USP8 deubiquitinase inhibition; P40818; purified USP8, Ub-rhodamine cleavage fluorescence, 30 min; inhibition, % at 20 µM; 4.2% of 47,000 active
USP10 block: inhibitors of human USP10 deubiquitinase; 1.1% of 47,000 active; purified USP10, Ub-rhodamine fluorescence, 60 min; inhibition, % at 20 µM
* = called active by the depositor; . = no result shown. Cut-off read from the data, not from the text of the source: active = inhibition above about 30%; inactive = the rest.

SMILES | UCHL1 block | OTUD3 inh | USP7 inh | USP17 block | USP8 block | USP10 block
CCN1CCN(c2nc(F)c3c(c2F)S(=O)(=O)CCN3Cc2ccccc2)CC1 | -0.1 | 6.3 | -17.4 | 10.0 | -1.9 | 2.1
COc1ccc(N2CCN(CC(O)COCc3ccc(Cl)cc3)CC2)cc1 (configuration not stated) | -3.2 | -4.2 | -7.7 | . | -19.8 | -0.3
CN1CC(c2nc3ccccc3n2CCCOc2ccc(Cl)cc2)CC1=O (configuration not stated) | -0.8 | -3.4 | -24.5 | 1.5 | 18.3 | -4.2
Cc1cc(C)c2c(N)c(C(=O)Nc3ccccc3Br)sc2n1 | 1.7 | -2.3 | 2.3 | 77.3* | 3.7 | 3.8
COc1ccc(NC(=O)COC(=O)C2CC(=O)N(c3ccc(F)cc3)C2)cc1 (configuration not stated) | -2.7 | -5.7 | 0.6 | -7.9 | 0.0 | 2.8
COc1ccc(-c2cc(-c3nnc(CSc4nnc(C)n4-c4ccccc4)o3)c3ccccc3n2)cc1OC | 5.9 | 0.0 | 7.2 | 36.4* | 2.7 | 0.1
O=c1[nH]c2ccc(S(=O)(=O)Nc3ccc(O)c4ccccc34)cc2[nH]1 | 37.4* | 63.5* | -71.9 | 62.8* | 95.3* | 49.2*
CSc1nc2ncn(CC(=O)Nc3cc(C)cc(C)c3)c(=O)c2s1 | -4.6 | -42.1 | 1.5 | 16.4 | -15.7 | -3.7
COc1ccc(-c2cc(-c3nnc(COC(=O)c4cccc([N+](=O)[O-])c4C)o3)c3ccccc3n2)cc1OC | -2.1 | -14.5 | -3.1 | -8.4 | 68.1* | -8.1
CCOc1ccc(NC(=O)COc2ccccc2C)c2cccnc12 | -5.4 | -13.9 | -3.7 | -4.2 | -1.1 | -4.9
Cc1cc(C(=O)CSc2nc3ccccc3[nH]2)c(C)n1Cc1ccco1 | 15.8 | 2.5 | 15.1 | 50.2* | 56.8* | 8.7
Cc1ccc(S(=O)(=O)N2CCC3(CC2)OC(=O)Nc2ccccc23)cc1 | 1.8 | -7.0 | 11.1 | 9.4 | 34.8* | 18.6
O=C(Cn1c(CNC(=O)c2ccccc2)nc2ccccc21)Nc1ccc(F)cc1 | 0.7 | 22.7 | 18.2 | 88.1* | 71.8* | 43.8*
Cn1c(COc2ccccc2)nnc1SCc1cc(=O)c2cccc(Cl)c2[nH]1 | -0.5 | -1.2 | -7.5 | -5.1 | -8.4 | 0.5
Cc1ccc(Cl)cc1NC(=O)c1ccn(COc2ccccc2F)n1 | 4.7 | 5.1 | 2.1 | 0.3 | -10.4 | 8.7
COc1ccc(C2C3=C(CC(C)(C)CC3=O)Nc3ccccc3N2C(=O)Cc2ccc(Cl)cc2)c(OC)c1 (configuration not stated) | 1.0 | -10.2 | -3.0 | 2.9 | -27.8 | 4.4
Cc1c(Cl)cccc1NC(=O)CSc1nc2cn(C)nc2c(=O)n1CC1CC1 | 0.8 | 1.7 | -11.3 | 20.4 | 42.7* | -3.8
CCNC(=O)N1CCc2c(cccc2-n2nnc(C(=O)NCc3cc(C)no3)c2C)C1 | 0.0 | 10.6 | -4.0 | 0.5 | -1.7 | -4.0
CCn1cc2c(n1)c(=O)n(Cc1ccc(C)cc1)c(=O)n2CC(=O)Nc1ccc(F)cc1 | 3.0 | 15.9 | 19.1 | 80.6* | 25.7 | 29.2
CCOC(=O)c1cc(-c2ccccc2)sc1NC(=O)CNc1cccc(C(C)=O)c1 | 2.6 | -3.0 | 7.9 | -2.2 | 2.8 | 3.6
O=C(Nc1ccccc1C(F)(F)F)c1cc(C2CC2)on1 | 3.1 | 10.7 | -39.6 | 10.9 | -8.7 | 1.0
CC(C)n1cc2cc(C(=O)NC3CCN(Cc4ccccc4)CC3)sc2c1 | -0.6 | -30.5 | -25.6 | -3.1 | 50.7* | -7.6
Cc1occc1-c1nnc(SCC(=O)Nc2ccc3[nH]c(=O)[nH]c3c2)n1C | -1.5 | -10.2 | -3.5 | 44.7* | -29.9 | -1.9
CC(=O)Nc1nsc(N2CCC(C(=O)NCc3ccccc3Cl)CC2)n1 | -2.6 | 6.8 | 2.0 | 4.5 | -0.7 | 0.4
O=C1Nc2ccccc2C(=O)C1C(c1ccc(Cl)cc1)C1C(=O)Nc2ccccc2C1=O (configuration not stated) | 11.9 | 27.8 | 10.3 | 88.2* | 34.5* | 54.1*
SMILES | UCHL1 block | OTUD3 inh | USP7 inh | USP17 block | USP8 block | USP10 block
Cn1cc2c(n1)c(=O)n(Cc1ccc(F)cc1)c(=O)n2CC(=O)NCc1ccco1 | -3.8 | -4.3 | -46.0 | -38.0 | -11.4 | -4.6
CCOc1ccc2oc(C)c(C(=O)NCc3cccnc3)c2c1 | -1.2 | 1.1 | -1.2 | -7.5 | 1.0 | -0.6
COc1cc(CCNC(=O)Cc2cccc(Br)c2)ccc1OCc1ccccc1 | 3.2 | 23.9 | 1.1 | 22.6 | 14.5 | 3.4
COC(=O)c1ccc2c(=O)n(CCCCCC(=O)NCCc3ccc(S(N)(=O)=O)cc3)c(=O)[nH]c2c1 | 5.8 | 20.9 | 20.4 | 27.0 | 82.1* | 37.4*
COc1ccccc1C(=O)N(Cc1ccccc1)C(C)(C)c1ccccc1 | 4.6 | 17.9 | 0.0 | 25.6 | 16.7 | 5.9
O=C(COc1ccc(N2CC(C(=O)NCc3ccc4c(c3)OCO4)CC2=O)cc1)Nc1ccc(F)cc1 (configuration not stated) | 3.4 | 4.1 | 22.7 | 57.4* | 52.6* | 49.4*
CCOc1ccc(-n2c(=O)c3sccc3n(CC(=O)Nc3cccc(C)c3)c2=O)cc1 | 0.0 | 2.4 | 4.7 | 1.1 | 22.1 | 41.0*
CCc1ccc(-c2cc3c(=O)n(Cc4nc(-c5ccccn5)no4)ccn3n2)cc1 | -5.5 | -11.4 | -3.3 | 31.2* | -17.4 | -5.3
O=C(c1ccc2noc(-c3ccc(F)cc3)c2c1)N1CCN(c2ccccc2)CC1 | 4.9 | 0.9 | 6.5 | -3.4 | 0.8 | -0.2
O=C1OC(C(=O)Nc2nc3c(ccc4ccccc43)s2)Cc2ccccc21 (configuration not stated) | -0.5 | 14.7 | -0.2 | 39.0* | 28.5 | 0.8
O=S(=O)(Nc1ccc(N2CCCCC2)cc1)c1ccccc1F | 5.8 | -24.2 | -3.7 | 33.8* | 8.7 | 2.1
COc1ccccc1C(=O)N1CCC(S(=O)(=O)c2ccc(-c3ccco3)cc2)CC1 | 4.1 | 15.5 | 1.4 | 56.2* | 53.4* | 0.8
O=C(c1cncnc1)N1CCCC(c2ncc(Cc3ccccc3Cl)o2)C1 (configuration not stated) | 3.7 | 16.6 | -0.8 | 5.1 | -11.6 | -1.6
O=C(OCc1ccc(F)cc1)c1cc(-c2cccnc2)nc2ccccc12 | 0.8 | 1.2 | 3.2 | -14.9 | 4.4 | -6.5
CC1=C(C)C(N(c2ccccc2)c2ccccc2)N(CCC(C)C)C1=O (configuration not stated) | 10.2 | 9.9 | -8.4 | 75.6* | 95.1* | 9.3
O=C(Cn1c(=O)n(CCC(=O)N2CCc3ccccc3C2)c(=O)c2ccccc21)NCc1ccccc1Cl | 6.9 | 26.1 | -6.3 | 76.7* | 90.2* | 23.0
O=C(Cn1cnc2ccc(Cl)cc2c1=O)N(Cc1ccccc1F)C1CC1 | 3.6 | 8.0 | -4.3 | 7.3 | 0.2 | -0.1
Cc1cc2ccccc2n1CCNS(=O)(=O)c1ccc([N+](=O)[O-])cc1 | -18.9 | -16.9 | -21.6 | 16.8 | -134.7 | -10.8
Cc1ccc(-c2cc(C(=O)Nc3ccc4c(c3)OCCO4)c3ccccc3n2)o1 | 8.0 | 8.2 | -15.9 | 38.5* | 28.3 | 0.5

Bioassay records: PubChem BioAssay, Buhrlage Lab, Dana-Farber Cancer Institute and Novartis Institutes for BioMedical Research (Cambridge, Mass)
